Results from PubChem BioAssay (NCATS).
Inconclusive results are not listed. A call without a number means that no potency is given here. Calls of active or inactive are those of the source. Calls follow the shape of the dose curve; as a rule, active = well fitted curve in the direction sought with a large enough effect; inconclusive = small, poorly fitted or top-dose-only effect, or another doubt; inactive = no such curve, though single readings can be large; an effect the other way counts as inactive or inconclusive.

assay: qHTS of pediatric cancer cell lines to identify multiple opportunities for drug repurposing: Primary screen for control Hh wild type fibroblast cells (AID 1347106); conditions: Hh wild-type fibroblast viability, CellTiter-Glo luminescence, 48 h; series mostly up to 46 µM; also: nearly all actives have a fitted effect of over 55% in size
In short: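 Cells (500-1,000/well) in growth media were settled 5 h at 37 degrees C, then given compounds for 48 h. Viability was read as CellTiter-Glo luminescence. Primary runs used MIPE at 11 points (0.78 nM-46 µM) and NPC at 8 points (0.59 nM-46 µM); follow-ups used 11 points.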
Potency is read from the fitted curve at half-maximal effect.

SMILES | Potency
COc1ccc(-c2coc3cc(O)cc(O)c3c2=O)cc1 | inactive
CC=CC[C@@H](C)C(=O)[C@H]1C(=O)N[C@@H](C(C)C)C(=O)N(C)CC(=O)N(C)[C@@H](CC(C)C)C(=O)N[C@@H](C(C)C)C(=O)N(C)[C@@H](CC(C)C)C(=O)N[C@@H](C)C(=O)N[C@H](C)C(=O)N(C)[C@@H](CC(C)C)C(=O)N(C)[C@@H](CC(C)C)C(=O)N(C)[C@@H](C(C)C)C(=O)N1C | inactive
CC(C)(C)NC(=O)Nc1cccc(Nc2ncc(F)c(NC(C)(C)CO)n2)c1 | inactive
CC[C@@]1(O)C[C@H](O[C@H]2C[C@H](N(C)C)[C@H](O[C@H]3C[C@H](O)[C@H](O[C@H]4CCC(=O)[C@H](C)O4)[C@H](C)O3)[C@H](C)O2)c2c(cc3c(c2O)C(=O)c2c(O)cccc2C3=O)[C@@H]1C(=O)OC | inactive
CC1(C)CCC2=C(O1)c1ccccc1C(=O)C2=O | inactive
CC(=NNC(=S)N1CCC1)c1ccccn1 | 0.166 µM (active)
N#Cc1ccc(NC(=O)Nc2ccccc2Br)c2n[nH]nc12 | inactive
CC/C(=C(\c1ccccc1)c1ccc(OCCN(C)C)cc1)c1ccccc1 | inactive
COC(=O)[C@@H]1[C@H]2C[C@H]3c4[nH]c5ccccc5c4CCN3C[C@@H]2CC[C@@H]1O | inactive
CO[C@H]1C[C@@H]2CC[C@@H](C)[C@@](O)(O2)C(=O)C(=O)N2CCCC[C@@H]2C(=O)O[C@H]([C@H](C)C[C@@H]2CC[C@H](OP(C)(C)=O)[C@H](OC)C2)CC(=O)[C@H](C)C=C(C)[C@@H](O)[C@@H](OC)C(=O)[C@H](C)C[C@H](C)C=CC=CC=C1C | inactive
CC1(C)CCC[C@@]2(C)[C@@H]1CC[C@@]1(C)OC(=O)C[C@H]21 | inactive
COc1ccc(-n2c(C)c([N+](=O)[O-])c3ccc(O)cc32)cc1 | inactive
O=C(NCc1ccncc1)C12C[C@H]3C[C@@H](C1)CC(c1ccc(Cl)cc1)(C3)C2 | inactive
COc1ccc2cc(-c3nc(-c4ccc(S(C)=O)cc4)[nH]c3-c3ccncc3)ccc2c1 (stereo unspecified) | inactive
CO[C@@H](C(=O)N1Cc2[nH]nc(NC(=O)c3ccc(N4CCN(C)CC4)cc3)c2C1)c1ccccc1 | 9.35 µM (active)
CC1=C(/C=C/C(C)=C/C=C/C(C)=C/C(=O)Nc2ccc(O)cc2)C(C)(C)CCC1 | inactive
O=C(O)[C@H]1O[C@H](Oc2cc3oc(-c4ccccc4)cc(=O)c3c(O)c2O)[C@H](O)[C@@H](O)[C@H]1O | inactive
Cc1c(O)cccc1C(=O)N[C@@H](CSc1ccccc1)[C@H](O)CN1C[C@H]2CCCC[C@@H]2C[C@@H]1C(=O)NC(C)(C)C | inactive
NC(=O)c1cnc(-c2ccc(C3(N)CCC3)cc2)c(-c2ccccc2)c1 | inactive
COc1ncc(-c2ccc3nccc(-c4ccnnc4)c3c2)cc1NS(=O)(=O)c1ccc(F)cc1F | inactive
Cc1ccc(/C=N/NC(=O)c2ccccc2Oc2ccccc2)o1 | inactive
CCc1ccc(C=C2SC(=S)NC2=O)cc1 | inactive
CCS(=O)(=O)N1CC(CC#N)(n2cc(-c3ncnc4[nH]ccc34)cn2)C1 | inactive
N#CC1(c2ccc(NC(=O)c3cccnc3NCc3ccncc3)cc2)CCCC1 | inactive
CC=CC(=O)N(CC)c1ccccc1C | inactive
C=C1C(=O)OC2C=C(C)CCC=C(C)CCC12 (stereo unspecified) | inactive

assay: qHTS of pediatric cancer cell lines to identify multiple opportunities for drug repurposing: Primary screen for Rh30 cells (AID 1347107); conditions: Rh30 rhabdomyosarcoma viability, CellTiter-Glo luminescence, 48 h; series mostly up to 46 µM; also: nearly all actives have a fitted effect of over 75% in size
In short: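 Viability after 48 h compound treatment at 37C, 500-1,000 cells/well, read as ATP luminescence with CellTiter-Glo. Primary screens used 11-point (MIPE, 0.78 nM-46 µM) or 8-point (NPC, 0.59 nM-46 µM) final concentrations; follow-up screens used 11-point dilutions.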

SMILES | Potency
COc1cccc([C@@H](C)NCCCc2ccccc2Cl)c1 | inactive
COc1ccc(-c2coc3cc(O)cc(O)c3c2=O)cc1 | inactive
CC=CC[C@@H](C)C(=O)[C@H]1C(=O)N[C@@H](C(C)C)C(=O)N(C)CC(=O)N(C)[C@@H](CC(C)C)C(=O)N[C@@H](C(C)C)C(=O)N(C)[C@@H](CC(C)C)C(=O)N[C@@H](C)C(=O)N[C@H](C)C(=O)N(C)[C@@H](CC(C)C)C(=O)N(C)[C@@H](CC(C)C)C(=O)N(C)[C@@H](C(C)C)C(=O)N1C | inactive
CN(C)C1CCN(C(=O)c2ccc(NC(=O)Nc3nc(N4CCOCC4)nc(N4CCOCC4)n3)cc2)CC1 | inactive
CC(C)(Cc1ccc2ccccc2c1)NC[C@@H](O)COc1cccc(Cl)c1C#N | inactive
CC(C)(C)NC(=O)Nc1cccc(Nc2ncc(F)c(NC(C)(C)CO)n2)c1 | inactive
CC[C@@]1(O)C[C@H](O[C@H]2C[C@H](N(C)C)[C@H](O[C@H]3C[C@H](O)[C@H](O[C@H]4CCC(=O)[C@H](C)O4)[C@H](C)O3)[C@H](C)O2)c2c(cc3c(c2O)C(=O)c2c(O)cccc2C3=O)[C@@H]1C(=O)OC | inactive
CC(C)(C)COc1ccc(-n2cc(C(=O)O)cn2)cc1C#N | inactive
CC1(C)CCC2=C(O1)c1ccccc1C(=O)C2=O | 23.5 µM (active)
N#Cc1ccc(NC(=O)Nc2ccccc2Br)c2n[nH]nc12 | inactive
CC/C(=C(\c1ccccc1)c1ccc(OCCN(C)C)cc1)c1ccccc1 | inactive
COC(=O)[C@@H]1[C@H]2C[C@H]3c4[nH]c5ccccc5c4CCN3C[C@@H]2CC[C@@H]1O | inactive
c1ccc2c(-c3cnn4cc(-c5ccc(N6CCNCC6)cc5)cnc34)ccnc2c1 | 18.7 µM (active)
CO[C@H]1C[C@@H]2CC[C@@H](C)[C@@](O)(O2)C(=O)C(=O)N2CCCC[C@@H]2C(=O)O[C@H]([C@H](C)C[C@@H]2CC[C@H](OP(C)(C)=O)[C@H](OC)C2)CC(=O)[C@H](C)C=C(C)[C@@H](O)[C@@H](OC)C(=O)[C@H](C)C[C@H](C)C=CC=CC=C1C | inactive
CC1(C)CCC[C@@]2(C)[C@@H]1CC[C@@]1(C)OC(=O)C[C@H]21 | inactive
COc1ccc2cc(-c3nc(-c4ccc(S(C)=O)cc4)[nH]c3-c3ccncc3)ccc2c1 (stereo unspecified) | inactive
CO[C@@H](C(=O)N1Cc2[nH]nc(NC(=O)c3ccc(N4CCN(C)CC4)cc3)c2C1)c1ccccc1 | inactive
CCNc1cc(NC2CCC(O)CC2)nc(Nc2ccc3c(ccn3Cc3ccccc3)c2)n1 (stereo unspecified) | inactive
NC(CO)(CO)CCc1ccc(Sc2cccc(OCc3ccccc3)c2)cc1Cl | inactive
NC(=O)c1cnc(-c2ccc(C3(N)CCC3)cc2)c(-c2ccccc2)c1 | inactive
COc1ncc(-c2ccc3nccc(-c4ccnnc4)c3c2)cc1NS(=O)(=O)c1ccc(F)cc1F | 1.48 µM (active)
CCc1ccc(C=C2SC(=S)NC2=O)cc1 | inactive
O=C1Nc2ccc(Cl)cc2C(C#CC2CC2)(C(F)(F)F)O1 (stereo unspecified) | inactive
N#CC1(c2ccc(NC(=O)c3cccnc3NCc3ccncc3)cc2)CCCC1 | inactive
CC=CC(=O)N(CC)c1ccccc1C | inactive
